Assay outcomes (PubChem BioAssay)
ADAM17 inh – ADAM17 inhibitors, primary screen, biochemical, QFRET. Disintegrin and metalloproteinase domain-containing protein 17 (Homo sapiens), P78536. recombinant ADAM17, EDANS/DABCYL FRET peptide cleavage. inhibition, % at 6.95 µM. actives 0.83% (n = 370,000). AID 720648, 2013;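 active = inhibition above the mean of compounds lying between control limits plus 3 SD, set per campaign, cut at about 8.5% in these data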;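 also: 0% = DMSO-only wells as the low control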
Target sequence (P78536 215-824 limits assumed): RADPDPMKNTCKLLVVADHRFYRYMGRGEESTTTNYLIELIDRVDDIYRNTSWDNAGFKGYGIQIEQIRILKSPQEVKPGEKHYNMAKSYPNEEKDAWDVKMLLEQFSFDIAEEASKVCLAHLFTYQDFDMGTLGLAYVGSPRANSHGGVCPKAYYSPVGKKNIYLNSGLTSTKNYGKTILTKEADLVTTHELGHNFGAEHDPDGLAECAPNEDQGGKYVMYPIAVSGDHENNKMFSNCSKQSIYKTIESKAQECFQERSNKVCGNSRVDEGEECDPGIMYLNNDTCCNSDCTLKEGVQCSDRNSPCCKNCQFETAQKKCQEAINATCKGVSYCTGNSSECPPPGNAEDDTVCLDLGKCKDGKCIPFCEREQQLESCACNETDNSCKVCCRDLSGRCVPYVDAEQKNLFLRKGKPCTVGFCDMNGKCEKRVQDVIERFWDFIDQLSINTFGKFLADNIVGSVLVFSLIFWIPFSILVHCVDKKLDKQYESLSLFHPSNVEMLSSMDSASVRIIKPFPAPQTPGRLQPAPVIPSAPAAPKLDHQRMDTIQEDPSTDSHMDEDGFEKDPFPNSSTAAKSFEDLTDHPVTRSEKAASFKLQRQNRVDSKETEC
FGF22 binding – binders of human FGF22 protein, primary screen, FGF22 synaptogenesis inhibitor project, biophysical, thermal shift, single point; AID 651658, 2012; recombinant FGF22 thermal shift, SYPRO orange fluorescence; percent of sucrose octasulfate shift, DMSO zero; activity (Tm shift, normalised), % at 9.99 µM; actives 1.5% (n = 340,000); Fibroblast growth factor 22 (Homo sapiens), Q9HCT0;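 active = mean Tm shift, scaled 0 neutral to 100 positive control, at about 1.3% or above, every replicate too, limit read from the data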
proKLK7 act – proKLK7 zymogen activators, primary screen, biochemical, fluorescence intensity; Kallikrein-7 (Homo sapiens), P49862; purified proKLK7, EDANS-DABCYL substrate fluorescence; 100% is mature enzyme control, 0% vehicle; activation, % at 7 µM; actives 0.9% (n = 370,000); AID 652039, 2013;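 active = activation above the mean of all tested compounds plus 3 SD, computed per campaign excluding outliers beyond control limits, cut at about 13% in these data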
Ecoli rRNA inh – reduced GFP signal of wild-type E. coli, primary screen, bacterial rRNA inhibitor project, GFP/RFP fluorescence, OD600, single point; E. coli WT GFP vs humanized-ribosome RFP mutants, 24 h; active compounds read low; DMSO median 0, no signal -100; GFP signal change (wild-type ribosome), % (test concentration not listed); actives 1.6% (n = 350,000);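 active = significant combined selectivity score with lowered wild-type GFP, culture density cut under 30%, mutant RFP and density less affected; inactive = any of these conditions unmet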
ADAM10 inh – human ADAM10 inhibitors, primary screen, biochemical, QFRET, HTS; actives 0.62% (n = 370,000); Disintegrin and metalloproteinase domain-containing protein 10 (Homo sapiens), O14672; inhibition, % at 7 µM; AID 720582, 2013; recombinant ADAM10, EDANS/DABCYL FRET peptide cleavage, 3 h;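 active = inhibition above a per-campaign cutoff equal to the mean of compounds falling between control-based bounds plus 3 SD, cut at about 20% in these data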;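 also: 0% = DMSO wells while the 100% control is not disclosed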
proKLK7 act conf – proKLK7 zymogen activators, confirmation, biochemical, fluorescence intensity, triplicate; shares compounds with proKLK7 act; purified proKLK7, EDANS-DABCYL substrate fluorescence; scaled: vehicle 0, mature enzyme 100; activation, % at 7 µM; actives 68% (n = 3,200); AID 686949, 2013;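 active = activation, as change over the incubation, above the mean of all tested compounds plus 3 SD, cut at about 13% in these data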
EDANS interfere – EDANS-DABCYL substrate optical interference, artefact control for kallikrein-7 zymogen activator project, biochemical, fluorescence intensity, high throughput | shares compounds with proKLK7 act | no enzyme, 4 h; solvent 0%, active enzyme control 100% | activation, % at 7 µM | actives 80% (n = 3,200) | AID 686952, 2013;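 active = activation above the all-compound mean plus 3 SD, ignoring values outside control-based bounds, cut at about 4.8% in these data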;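 also: value is the 4 h activation minus the activation read at time zero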
K7 EDANS ctr – counter-screen for kallikrein-7 activators: EDANS-DABCYL interference, dose response; actives 20% (n = 250); shares compounds with proKLK7 act; AID 720493; EDANS-DABCYL peptide fluorescence interference, no enzyme; EC50, µM;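 active = compounds that raise the fluorescence signal in this interference counterscreen, with EC50 at or below 10 µM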;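 also: intact quenched peptide substrate alone read at 355 nm excitation and 520 nm emission; signal is fluorescence gain from T0 to T4 after four hours at room temperature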
An asterisk follows results filed as active. Sampled rows, rich in hits. Any-hit rate of the full collection: about 3.8%.

Screening CCOC(=O)c1c(NC(=S)Nc2ccc(Cl)cc2)sc2c1CCN(C)C2 returned ADAM17 inh -24.6, FGF22 binding 0.1, proKLK7 act 17.8*, Ecoli rRNA inh -20.1, ADAM10 inh -94.4, proKLK7 act conf 20.0* and EDANS interfere 21.1*.
Screening COCCn1c(-c2cccs2)nc2nc3ccccc3nc21 returned ADAM17 inh inactive, FGF22 binding -0.1, proKLK7 act 37.7*, ADAM10 inh inactive, proKLK7 act conf 68.5* and EDANS interfere 73.0*.
Screening Cc1ccc2occ(/C=N/NC(=O)c3ccccc3Br)c(=O)c2c1 returned ADAM17 inh -0.5, FGF22 binding -0.1, proKLK7 act 2.5, Ecoli rRNA inh 3.6 and ADAM10 inh -11.6.
For O=C(Cc1ccncc1)NCC[C@@H]1CC[C@H](NC(=O)C2CCCCC2)[C@H](CO)O1 the results were FGF22 binding -0.1 and Ecoli rRNA inh 3.4.
`CCOC(=O)N1CCC(N2C(=O)c3ccccc3C2Nc2ccc3c(C)cc(=O)oc3c2)CC1` (stereo unspecified) gave ADAM17 inh inactive, FGF22 binding 0.2, proKLK7 act 36.0*, Ecoli rRNA inh -3.2, ADAM10 inh inactive, proKLK7 act conf -142.5 and EDANS interfere -142.2.
Screening CN(C)CCNc1oc(-c2ccccc2F)nc1C#N returned ADAM17 inh -208.9, FGF22 binding -0.2, proKLK7 act 57.2*, Ecoli rRNA inh 7.8, ADAM10 inh inactive, proKLK7 act conf 30.4* and EDANS interfere 32.5*.
Screening Cc1cc(NCCCO)n2c(nc3ccccc32)c1C#N returned ADAM17 inh -202.9, FGF22 binding 42.6, proKLK7 act 14.8*, Ecoli rRNA inh 5.8, ADAM10 inh inactive, proKLK7 act conf 50.6* and EDANS interfere 70.0*.
For Cc1ccc(S(=O)(=O)Nc2cccc3c2O[C@@H](CN(C)S(=O)(=O)c2ccc(F)cc2)[C@@H](C)CN([C@@H](C)CO)C3=O)cc1 the results were FGF22 binding 0.2 and Ecoli rRNA inh 1.8.
Screening O=C(O)CC1(CC(=O)Nc2ccc3c(c2)OCCCO3)CCCCC1 returned ADAM17 inh -2.3, FGF22 binding -0.2, proKLK7 act -0.2, Ecoli rRNA inh -17.2 and ADAM10 inh -4.1.
Screening O=c1c2ccccc2c(C=NC2CCS(=O)(=O)C2)c(O)n1-c1ccccc1 (stereo unspecified) returned ADAM17 inh -8.3, proKLK7 act 13.7*, ADAM10 inh -34.1, proKLK7 act conf 14.6* and EDANS interfere 15.8*.
COc1cc2c3c(c1OC)C1(C=CC(=O)C=C1)CC3N(C(=O)CCC(=O)O)CC2 (stereo unspecified) was read as ADAM17 inh -3.4, FGF22 binding -0.1, proKLK7 act -0.2, Ecoli rRNA inh 9.9 and ADAM10 inh 6.1.
For CC(=O)N(C)C[C@H]1Oc2ncc(C#C[C@@H](C)O)cc2C(=O)N([C@@H](C)CO)C[C@@H]1C the results were FGF22 binding 0.4 and Ecoli rRNA inh -1.5.
Screening C[C@@H]1CN([C@@H](C)CO)C(=O)c2cc(NC(=O)Nc3ccc4c(c3)OCO4)ccc2O[C@@H](C)CCCCO[C@@H]1CN(C)S(=O)(=O)c1cn(C)cn1 returned FGF22 binding -0.6 and Ecoli rRNA inh -3.5.
Screening CCCN1C[C@@H](C)[C@@H](OC)CN(C)C(=O)c2cc(NC(=O)Nc3ccccc3F)ccc2OC[C@H]1C returned FGF22 binding 0.0 and Ecoli rRNA inh 3.6.
CNc1cnc(-c2ccsc2)cn1 was read as ADAM17 inh -351.7, FGF22 binding 0.4, proKLK7 act 14.7*, Ecoli rRNA inh 19.4, ADAM10 inh inactive, proKLK7 act conf 12.2 and EDANS interfere 11.6*.
`CCOC(=O)c1cc2c(=O)n3ccccc3nc2n(CC2CCCO2)c1=NC(C)=O` (stereo unspecified) gave ADAM17 inh inactive, proKLK7 act 80.2*, ADAM10 inh inactive, proKLK7 act conf 64.1* and EDANS interfere 67.5*.
`COc1cccc(C(=O)Oc2ccc3ccc(=O)oc3c2)c1` gave ADAM17 inh -300.0, FGF22 binding -0.2, proKLK7 act 93.5*, Ecoli rRNA inh 14.8, ADAM10 inh inactive, proKLK7 act conf 616.3* and EDANS interfere 656.0*.
CCOC(=O)c1cc2c(=O)n3ccccc3nc2n(CC2CCCO2)c1=NC(=O)/C=C/c1ccccc1 (stereo unspecified) was read as ADAM17 inh inactive, proKLK7 act 92.2*, Ecoli rRNA inh -2.0, ADAM10 inh inactive, proKLK7 act conf 16.1*, EDANS interfere 1.0 and K7 EDANS ctr >69.5.
`CCNC(=O)C[C@H]1CC[C@H]2[C@H](COc3ccc(NC(=O)Nc4ccccc4OC)cc3C(=O)N2C)O1` gave FGF22 binding 0.0 and Ecoli rRNA inh -1.4.
`Cc1ccccc1NC(=O)COC(=O)COc1ccc2ccc(=O)oc2c1` gave ADAM17 inh -87.3, FGF22 binding 0.0, proKLK7 act 13.6*, Ecoli rRNA inh 2.4, ADAM10 inh -349.1, proKLK7 act conf 15.6*, EDANS interfere -1.5 and K7 EDANS ctr inactive.
`CCOC(=O)C1CCCN(S(=O)(=O)c2ccc3c4c(cccc24)C(=O)N3CC)C1` (stereo unspecified) gave ADAM17 inh -253.6, FGF22 binding 0.1, proKLK7 act -16.9, Ecoli rRNA inh -7.3 and ADAM10 inh inactive.
C[C@@H]1CCCCO[C@@H](CN(C)C(=O)Nc2ccc(F)cc2)[C@H](C)CN([C@@H](C)CO)C(=O)c2cc(NC(=O)c3ccncc3)ccc2O1 was read as FGF22 binding 0.5 and Ecoli rRNA inh -1.4.
For C[C@@H]1CCCCO[C@@H](CN(C)C(=O)Nc2ccc3c(c2)OCO3)[C@@H](C)CN([C@H](C)CO)C(=O)c2cc(NC(=O)CCCCCC(=O)Nc3ccccc3N)ccc2O1 the results were FGF22 binding 0.0 and Ecoli rRNA inh 2.9.
Screening CC(C)CN1C(=O)c2ccc(NC(=O)c3cccs3)cc2C1=O returned ADAM17 inh -103.8, proKLK7 act 12.9*, ADAM10 inh -270.5, proKLK7 act conf -15.5 and EDANS interfere -13.5.
